Z-score and composite z-score data for 35 compounds are collected here from PubChem BioAssay.

Activity calls are given as the source filed them.

The first test in a line: E. coli growth modulation, two-sided OD650, primary screen, E. coli filamentation project, strain DRC41, 24 h (AID 1093).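 Also: MC1000 strain lacking acrAB efflux and sulA so SOS filamentation is blocked; test concentration not given here.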 The settings on record: OD650, 24 h, higher = more signal, called active from +8 up or from −8 down.
In the case of `CO[C@H]1O[C@H](CO)[C@@H](OC(=O)Nc2ccccc2-c2ccccc2)[C@H](OC(=O)Nc2ccc3c(c2)OCO3)[C@H]1OC(=O)Nc1ccc2c(c1)OCO2`, the z-score is 2 (inactive). Same read-out and setting: for `COC(=O)[C@@]1(Cc2ccc(F)cc2)[C@H]2c3cc(C(=O)N4CCCC4)n(CCN4CNCC4=O)c3C[C@H]2CN1C(=O)c1ccccc1` the value was -0.151 (inactive); for `CN(C)CCCNC(=O)[C@@H]1c2ccccc2C(=O)N(Cc2ccccc2Cl)[C@H]1c1ccc(CO)cc1`, 0.596 (inactive).

Another test can be described thus: small-molecule microarray binders of probe aLefty2, primary screen, biochemical, biotinylated probe, 635/667 nm fluorescence (AID 1094).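 Also: score merges spot fluorescence near 667 nm with spot signal-to-noise ratio.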 The settings on record: higher = more signal.
For `COc1cc2c(cc1O)C(C)N(Cc1ccc([N+](=O)[O-])o1)CC2` (stereo not drawn), the composite z-score was found to be 0.136.

For the compound `COCCOC(=O)N1C(=O)[C@@]2(c3cc(C#Cc4ccc(OC)cc4)ccc31)[C@H](c1ccc(O)cc1)N1[C@H](c3ccccc3)[C@H](c3ccccc3)OC(=O)[C@H]1[C@@H]2C(=O)N1CCCCCCC1`, the composite z-score came to 1.43. The same measure, in the same setting: under `COc1ccc([Si](C)(C)[C@@H]2[C@@H](CC(=O)N(CCO)Cc3ccccc3)O[C@]3(C(=O)N(Cc4cccc(N5C(=O)c6cccc7cccc5c67)c4)c4ccccc43)[C@H]2C)cc1` stands -0.259. Same read-out and setting: under `Cc1ccc(S[C@]2(C(=O)O)CC(=O)N(Cc3ccccc3Cl)[C@@H]2c2ccc(CO)cc2I)cc1` stands -0.131; under `COC(=O)C1=CC(CCCO)=CC(C2CC2)N(C)C=C1C(=O)OC` (stereo not drawn), -0.117. Compound `COCCOC(=O)N1C(=O)[C@@]2(c3cc(C#CCC(C(=O)OC)C(=O)OC)ccc31)[C@H](C(=O)N1CCc3cc(OC)c(OC)cc3C1)[C@H]1C(=O)O[C@H](c3ccccc3)[C@H](c3ccccc3)N1[C@@H]2c1ccc(OCCO)cc1` registered a composite z-score of -0.0259. Still for that read-out and setting: for `COc1ccc([Si](C)(C)[C@H]2[C@H](CCO)O[C@@]3(C(=O)N(Cc4cccc(N5C(=O)COc6ccccc65)c4)c4ccccc43)[C@@H]2C)cc1` the value was -0.0021. The same measure, in the same setting: under `CN(C)CCCNC(=O)[C@@]1(C)c2ccccc2C(=O)N(Cc2ccccc2)[C@H]1c1ccc(CO)cc1` stands 0.151; under `COC(=O)c1c2oc(c1C(=O)OC)C(=O)N(Cc1ccccc1)Cc1cn(nn1)C[C@H](Cc1ccccc1)NC(=O)N[C@H](CO)CC2`, -0.256; under `[N-]=[N+]=NCc1ccccc1[C@H]1OC(c2ccc(OCCCO)cc2)=N[C@@]1(CCS(=O)(=O)c1ccccc1)C(=O)N1CCCCC1`, 0.574. Take `O=C(CS)NCCCCCNC(=O)[C@@H]1C[C@@H]2C(=O)N3CCC[C@H]3C(=O)N2[C@@H]1c1cccc(OCCO)c1`: the composite z-score is -0.0998. The same measure, in the same setting: under `COCCOC(=O)N1C(=O)[C@@]2(c3cc(C#CCCO)ccc31)[C@H](C(=O)Nc1nc3ccccc3s1)[C@H]1C(=O)O[C@H](c3ccccc3)[C@H](c3ccccc3)N1[C@@H]2c1ccccc1OCCO` stands -0.116; under `C[C@@H]1NC(=O)[C@@]23C(=O)N[C@@H](Cc4ccccc4)C2[C@H](C)[C@@]2(C)O[C@H]2C3/C=C/C/C=C\CNC(=O)[C@@H]2CCCN2C1=O` (stereo partly drawn), -0.132. `CCC[C@@H]1C[C@@]1(CCC)[C@@H](NC(=O)OCc1ccccc1)c1ccc(-c2ccccc2)cc1` gave a composite z-score of 0.239. The same measure, in the same setting: for `CC[C@H]1C2=C3C(CC[C@H]4C(OCc5ccc(F)cc5C(F)(F)F)OC[C@](C)([C@@H]34)N(C(=O)OC(C)(C)C)C2)C(COC)C1COC` (stereo partly drawn) the value was 0.0392; for `CC(C)(C)OC(=O)CC[C@@]1(C(=O)NCc2ccccc2)N=C(c2ccc(OCCCO)cc2)O[C@@H]1c1ccccc1N=[N+]=[N-]`, 0.372; for `CCC(CC)C(O)C1C=CC2C(=O)N(c3ccccc3)C(=O)C2N1Nc1ccc(C(C)C)cc1` (stereo not drawn), 0.0659. The same measure, in the same setting: for `C[C@H]1NC(=O)[C@@]23C(=O)N[C@@H](Cc4ccccc4)C2[C@H](C)[C@@]2(C)O[C@H]2C3/C=C/C/C=C\CNC(=O)[C@H](Cc2ccccc2)NC1=O` (stereo partly drawn) the value was -0.213; for `COCCOC(=O)N1C(=O)[C@@]2(c3cc(C#CC4=CCCCC4)ccc31)[C@H](C(N)=O)[C@H]1C(=O)O[C@H](c3ccccc3)[C@H](c3ccccc3)N1[C@@H]2c1ccccc1OCCO`, -0.0028. On the same count and under the same terms, for `CCOC(=O)C[C@H]1[C@H](OC(=O)c2cc3ccccc3oc2=O)[C@@H](NC(=O)c2ccc(-c3ccccc3)cc2)c2cc(OCCCO)ccc2N1C(=O)c1ccc2ccccc2n1` the value was -0.084. With `COC(=O)[C@@]1(Cc2ccc(F)cc2)[C@H]2c3cc(C(=O)N(C)C)n(Cc4cc(F)cc5c4OCOC5)c3C[C@H]2CN1C(=O)c1ccccc1`, the composite z-score was found to be 0.44. The same measure, in the same setting: for `COC(=O)[C@@]1(Cc2ccccc2)[C@@H]2C(=CC(=O)[C@H]2CC(=O)C(=O)N(C)C)CN1C(=O)c1ccccc1` the value was 0.262; for `CN1C(=O)C2C=CC(C(O)c3ccc(F)cc3)N(Nc3ccccc3)C2C1=O` (stereo not drawn), 0.085; for `CCCC[C@@H]1C[C@H]1[C@@H](NC(=O)c1ccccc1)c1ccc(C(F)(F)F)cc1`, 0.161. Still for that read-out and setting: for `COc1ccc([Si](C)(C)[C@H]2[C@H](CCn3cc([C@H](O)c4ccccc4)nn3)O[C@@]3(C(=O)N(Cc4ccc(N5C(=O)c6cccc7cccc5c67)cc4)c4ccccc43)[C@@H]2C)cc1` the value was -0.0674; for `C[N+](C)(C)CCCC[C@@H]1NC(=O)[C@H]2C[C@@H](C(=O)NCCCCCCN)[C@@H](c3ccc(O)cc3)N2C1=O`, 0.265; for `O[C@@H](Cc1ccccc1)[C@@H](/C=C/C1CC1)N(CC#Cc1ccccc1)Cc1cccc(Cl)c1`, 0.146. Still for that read-out and setting: for `CCOC(=O)C[C@H]1[C@H](OC(=O)c2ccccc2-c2ccccc2)[C@@H](NC(=O)c2ccc(-c3ccccc3)cc2)c2cc(OCCCO)ccc2N1C(=O)c1ccc2ccccc2n1` the value was 0.0332; for `CN(C)c1ccc(C(O)C2C=CC3C(=O)N(c4ccccc4)C(=O)C3N2Nc2ccc([N+](=O)[O-])cc2)cc1` (stereo not drawn), 0.401. In turn, `COC(=O)[C@@]1(Cc2ccc(OC)cc2)[C@H]2c3cc(C(=O)N4CCCC4)n(Cc4c(-c5ccccc5)noc4C)c3C[C@H]2CN1C(=O)c1ccccc1` had a composite z-score of 0.422.

The compound `COc1ccc(-c2nc(-c3ccccc3)c3c(c2C)CO[Si]3(C(C)C)C(C)C)cn1` displayed a composite z-score of -0.162. For the compound `O=C1O[C@@H](c2ccccc2)[C@@H](c2ccccc2)N2[C@@H](c3ccc(O)cc3)[C@]3(C(=O)Nc4ccc(C#CC5=CCCCC5)cc43)[C@@H](C(=O)NC[C@H](O)c3ccccc3)[C@H]12`, the composite z-score is -0.0916. Still for that read-out and setting: for `CO[C@H]1O[C@H](CO)[C@@H](OC(=O)Nc2ccccc2-c2ccccc2)[C@H](OC(=O)Nc2ccc3c(c2)OCO3)[C@H]1OC(=O)Nc1ccc2c(c1)OCO2` the value was 0.132; for `COC(=O)[C@@]1(Cc2ccc(F)cc2)[C@H]2c3cc(C(=O)N4CCCC4)n(CCN4CNCC4=O)c3C[C@H]2CN1C(=O)c1ccccc1`, 0.459; for `CN(C)CCCNC(=O)[C@@H]1c2ccccc2C(=O)N(Cc2ccccc2Cl)[C@H]1c1ccc(CO)cc1`, -0.295.
